# According to the supplement of paper PMC9262897, “Low-cost anti-mycobacterial drug discovery using engineered E. coli” (Nature Communications, 2022):
# Counter-ions that a name gives are not always drawn. ± gives the standard deviation of the averaged measurements.
# How the values were obtained:
# Experiment in all cases: growth (OD600 after 10 h); higher = more growth (less inhibition)
# [1] = test system: E. coli TESEC Alr+ wild-type control; conditions: compound 0.1 mM; raw OD600 reference: median of DMSO wells 0.241, cell-free background 0.041
# Description: (§1)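 TESEC Mtb Alr E. coli, or the Alr+ wild-type control, in 384-well plates with Prestwick library compounds at 0.1 mM and 1% DMSO, across arabinose induction levels of 1E3 to 1E7 nM. Growth is read as OD600 after 10 h at 37 °C in triplicate biological replicates.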
# E. coli TESEC Mtb Alr [2] = conditions: compound 0.1 mM
# Description: as §1
# E. coli TESEC Mtb Asd = conditions: compound 0.1 mM
# Description: (§2)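 TESEC E. coli strains in which the native enzyme is deleted and replaced by arabinose-inducible Mtb Asd, DapB, CysH or TrpD, each grown in its selective medium. Strains were screened against the Prestwick library at 0.1 mM and 1% DMSO in 384-well format at low and high arabinose induction. Growth is read as OD600 after 10 h in triplicate.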
# E. coli TESEC Mtb DapB = conditions: compound 0.1 mM
# Description: as §2
# E. coli TESEC Mtb Alr [3] = conditions: compound 0.1 mM; remark: listed apart in the source
# Description: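 TESEC Mtb Alr E. coli (ΔaraC ΔtolC ΔentC Δalr ΔdadX, arabinose-inducible Mtb Alr) or the Alr+ wild-type control strain, grown in defined M9-fructose medium without D-alanine in 96-well plates with Prestwick library compounds at 0.1 mM and 1% DMSO. Low Alr induction is 0.1 µM arabinose and high induction is 10 mM arabinose.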
# [4] = arabinose 1000 nM, raw OD600 reference: median of DMSO wells 0.294, cell-free background 0.041
# [5] = arabinose 10000 nM, raw OD600 reference: median of DMSO wells 0.264, cell-free background 0.041
# [6] = arabinose 100000 nM, raw OD600 reference: median of DMSO wells 0.201, cell-free background 0.041
# [7] = arabinose 1000000 nM, raw OD600 reference: median of DMSO wells 0.193, cell-free background 0.041
# [8] = arabinose 10000000 nM, raw OD600 reference: median of DMSO wells 0.146, cell-free background 0.041
# [9] = arabinose induction (level): High, raw OD600 reference: median of DMSO wells 0.331, cell-free background 0.041
# [10] = arabinose induction (level): Low, raw OD600 reference: median of DMSO wells 0.417, cell-free background 0.041
# [11] = arabinose induction (level): High, raw OD600 reference: median of DMSO wells […], cell-free background 0.041
# [12] = arabinose induction (level): Low, raw OD600 reference: median of DMSO wells 0.227, cell-free background 0.041
# [13] = arabinose 100 nM, raw OD600 reference: median of DMSO wells 0.413, cell-free background 0.052
# [14] = arabinose 10000000 nM, raw OD600 reference: median of DMSO wells […], cell-free background 0.052
Compound,growth [1],growth (E. coli TESEC Mtb Alr [2]; [4]),growth (E. coli TESEC Mtb Alr [2]; [5]),growth (E. coli TESEC Mtb Alr [2]; [6]),growth (E. coli TESEC Mtb Alr [2]; [7]),growth (E. coli TESEC Mtb Alr [2]; [8]),growth (E. coli TESEC Mtb Asd; [9]),growth (E. coli TESEC Mtb Asd; [10]),growth (E. coli TESEC Mtb DapB; [11]),growth (E. coli TESEC Mtb DapB; [12]),growth (E. coli TESEC Mtb Alr [3]; [13]),growth (E. coli TESEC Mtb Alr [3]; [14])
CC(C)NCC(O)COc1ccc(COCCOC(C)C)cc1 (centres undefined) [Bisoprolol fumarate],0.227 ± 0.01,0.302 ± 0.01,0.254 ± 0.01,0.222 ± 0.032,0.192 ± 0.0099,0.14 ± 0.0055,0.391 ± 0.017,0.467 ± 0.07,0.184 ± 0.017,0.227 ± 0.027,0.409 ± 0.016,0.37 ± 0.028
COc1ccnc(C[S+]([O-])c2nc3cc(OC(F)F)ccc3[nH]2)c1OC (centres undefined) [Pantoprazole sodium],0.168 ± 0.0022,0.218 ± 0.0049,0.28 ± 0.0076,0.18 ± 0.011,0.119 ± 0.0037,0.137 ± 0.0065,0.308 ± 0.1,0.296 ± 0.057,0.189 ± 0.0071,0.194 ± 0.018,0.399 ± 0.011,0.291 ± 0.022
CCN(CCO)CCCC(C)Nc1ccnc2cc(Cl)ccc12 (centres undefined) [Hydroxychloroquine sulfate],0.228 ± 0.0034,0.282 ± 0.011,0.27 ± 0.0028,0.19 ± 0.015,0.1939 ± 0.0019,0.147 ± 0.0019,0.265 ± 0.052,0.352 ± 0.013,0.198 ± 0.0048,0.24 ± 0.04,0.405 ± 0.01,0.354 ± 0.017
C[C@H](N[C@@H](CCc1ccccc1)C(=O)O)C(=O)N1CCC[C@H]1C(=O)O [Enalaprilat dihydrate],0.228 ± 0.0039,0.2913 ± 0.0017,0.285 ± 0.011,0.198 ± 0.019,0.208 ± 0.01,0.1379 ± 0.0012,0.259 ± 0.063,0.31 ± 0.094,0.21 ± 0.013,0.216 ± 0.022,0.411 ± 0.011,0.308 ± 0.022
C[C@]12CCC(=O)C=C1C=C[C@@H]1[C@@H]2CC[C@@]2(C)[C@H]1CC[C@@]21CCC(=O)O1 [Canrenone],0.129 ± 0.0013,0.139 ± 0.0075,0.097 ± 0.0013,0.131 ± 0.0077,0.0738 ± 0.0044,0.126 ± 0.0083,0.217 ± 0.055,0.227 ± 0.042,0.139 ± 0.011,0.174 ± 0.0092,0.363 ± 0.0069,0.144 ± 0.031
C=C1c2cccc(O)c2C(O)=C2C(=O)[C@]3(O)C(O)=C(C(N)=O)C(=O)[C@@H](N(C)C)[C@@H]3[C@@H](O)[C@H]12 [Methacycline hydrochloride],0.0468 ± 0.0013,0.0453 ± 0.00098,0.0468 ± 0.0019,0.0492 ± 0.0052,0.0489 ± 0.0047,0.0481 ± 0.0026,0.05743 ± 0.00057,0.0548 ± 0.0016,0.0592 ± 0.0012,0.0603 ± 0.0025,0.0587 ± 0.0009,0.066 ± 0.0023
CCOc1cc(CC(=O)N[C@@H](CC(C)C)c2ccccc2N2CCCCC2)ccc1C(=O)O [Repaglinide],0.185 ± 0.0042,0.199 ± 0.0075,0.26 ± 0.024,0.175 ± 0.0084,0.174 ± 0.0073,0.155 ± 0.01,0.282 ± 0.03,0.247 ± 0.032,0.168 ± 0.014,0.201 ± 0.031,0.4 ± 0.0047,0.306 ± 0.014
CCN(CC)CCOC(=O)C1(C2CCCCC2)CCCCC1 [Dicyclomine hydrochloride],0.137 ± 0.0054,0.115 ± 0.063,0.195 ± 0.0043,0.157 ± 0.016,0.06453 ± 0.00058,0.103 ± 0.0024,0.137 ± 0.014,0.21 ± 0.049,0.144 ± 0.0069,0.183 ± 0.041,0.393 ± 0.017,0.11 ± 0.003
CC(C)(Oc1ccc(Cl)cc1)C(=O)O [Clofibric acid],0.253 ± 0.0056,0.313 ± 0.011,0.256 ± 0.01,0.201 ± 0.015,0.171 ± 0.0038,0.154 ± 0.0039,0.443 ± 0.024,0.442 ± 0.025,0.199 ± 0.016,0.251 ± 0.037,0.404 ± 0.011,0.305 ± 0.011
CC1CC(OC(=O)C(O)c2ccccc2)CC(C)(C)N1C (centres undefined) [Eucatropine hydrochloride],0.245 ± 0.0073,0.326 ± 0.015,0.282 ± 0.0064,0.194 ± 0.0092,0.191 ± 0.0054,0.156 ± 0.0098,0.479 ± 0.008,0.432 ± 0.065,0.199 ± 0.033,0.227 ± 0.024,0.402 ± 0.014,0.36 ± 0.016
NCCCCCC(=O)O [Aminocaproic acid],0.249 ± 0.0031,0.314 ± 0.019,0.257 ± 0.016,0.1768 ± 0.00047,0.172 ± 0.0099,0.161 ± 0.0086,0.47 ± 0.023,0.438 ± 0.028,0.206 ± 0.02,0.28 ± 0.025,0.407 ± 0.017,0.354 ± 0.025
O=C1c2ccccc2S(=O)(=O)N1CCCCN1CCN(c2ncccn2)CC1 [Ipsapirone],0.206 ± 0.0034,0.256 ± 0.015,0.249 ± 0.0074,0.171 ± 0.0059,0.154 ± 0.007,0.141 ± 0.0076,0.226 ± 0.048,0.389 ± 0.064,0.205 ± 0.026,0.221 ± 0.021,0.4 ± 0.0047,0.313 ± 0.012
NS(=O)(=O)c1cc2c(cc1Cl)NCNS2(=O)=O [Hydrochlorothiazide],0.245 ± 0.0063,0.282 ± 0.019,0.255 ± 0.006,0.234 ± 0.011,0.166 ± 0.0054,0.14 ± 0.0039,0.367 ± 0.053,0.408 ± 0.031,0.201 ± 0.013,0.244 ± 0.027,0.41 ± 0.014,0.367 ± 0.019
CN(C)CCCN1c2ccccc2Sc2ccccc21 [Promazine hydrochloride],0.189 ± 0.0053,0.227 ± 0.011,0.2724 ± 0.002,0.192 ± 0.01,0.129 ± 0.0026,0.158 ± 0.004,0.187 ± 0.03,0.261 ± 0.023,0.195 ± 0.017,0.254 ± 0.033,0.415 ± 0.0068,0.273 ± 0.0038
CC(C)NCC(O)COc1ccc(CCOCC2CC2)cc1 (centres undefined) [Betaxolol hydrochloride],0.222 ± 0.0081,0.301 ± 0.0039,0.26 ± 0.0051,0.232 ± 0.034,0.179 ± 0.014,0.161 ± 0.0056,0.264 ± 0.049,0.359 ± 0.069,0.235 ± 0.026,0.246 ± 0.011,0.404 ± 0.011,0.341 ± 0.014
COc1cccc2c1C(=O)c1c(O)c3c(c(O)c1C2=O)C[C@@](O)(C(C)=O)C[C@@H]3O[C@H]1C[C@H](N)[C@H](O)[C@H](C)O1 [Daunorubicin hydrochloride],0.0457 ± 0.0022,0.0442 ± 0.0008,0.04263 ± 5.8e-05,0.0446 ± 0.001,0.04253 ± 0.00038,0.0433 ± 0.0001,0.058 ± 0.0071,0.0577 ± 0.0054,0.0527 ± 0.0011,0.0519 ± 0.00092,0.0571 ± 0.0011,0.0536 ± 0.00026
O=C(O)COCCN1CCN(C(c2ccccc2)c2ccc(Cl)cc2)CC1 (centres undefined) [Cetirizine dihydrochloride],0.21 ± 0.0098,0.275 ± 0.0074,0.25 ± 0.006,0.218 ± 0.017,0.183 ± 0.0077,0.14 ± 0.0034,0.223 ± 0.017,0.273 ± 0.045,0.168 ± 0.013,0.199 ± 0.019,0.41 ± 0.014,0.349 ± 0.022
